# Values without a mark were called inactive. Inconclusive results are not listed. Entries that show only a call come without a potency. Active and inactive are the calls of the source. Unless noted, calls follow the shape of the dose curve; as a rule, active = well fitted curve in the direction sought with a large enough effect in the repeat runs; inconclusive = weak or mixed curves; inactive = no such curve, though single readings can be large; an effect the other way counts as inactive or inconclusive.
# Assays:
# [1] = qHTS RealTime-Glo MT Cell Viability Assay in HEK293 cells - 0 hour (AID 1224880); also: top concentration of the series differs between compounds; nearly all actives have a fitted effect of over 45% in size
# Summary of the method: (§1)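 Viable HEK293 cells reduce a cell-permeant prosubstrate; the product diffuses out and is consumed by NanoLuc in the medium to give light. Compounds went in after a 5 h incubation and plates were read over the treatment course.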
# [2] = A CellTox Green Cytotoxicity Assay to monitor cytotoxicity in HEK293 cells - 32 hour (AID 1224881); also: nearly all actives have a fitted effect of over 40% in size
# Summary of the method: (§2)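 Fluorescence intensity, read at 0, 8, 16, 24, 32 and 40 h of compound treatment, reflected dye binding to DNA of dead HEK293 cells; compounds (23 nL, DMSO) were added 5 h after plating cells with reagent.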
# [3] = A CellTox Green Cytotoxicity Assay to monitor cytotoxicity in HepG2 cells - 0 hour (AID 1224882); also: nearly all actives have a fitted effect of over 35% in size
# Summary of the method: (§3)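 Using 1536-well format, dye-containing HepG2 suspension was seeded, allowed 5 h at 37 C/5% CO2, dosed by pintool with compounds, positive and negative controls, and imaged for fluorescence across 40 h.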
# [4] = A CellTox Green Cytotoxicity Assay to monitor cytotoxicity in HepG2 cells - 32 hour (AID 1224883); also: nearly all actives have a fitted effect of over 50% in size; also: potency is read from the fitted curve at half-maximal effect
# Summary of the method: as §3
# [5] = qHTS RealTime-Glo MT Cell Viability Assay in HepG2 cells - 16 hour (AID 1224885); also: nearly all actives have a fitted effect of over 50% in size
# Summary of the method: (§4)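 Cell number in HepG2 cultures estimated from NanoLuc luminescence generated by metabolic reduction of a prosubstrate by living cells. The homogeneous, nonlytic format allowed repeated reads at 0, 8, 16, 24, 32 and 40 h of compound exposure.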
# [6] = qHTS RealTime-Glo MT Cell Viability Assay in HEK293 cells - 24 hour (AID 1224886); also: top concentration of the series differs between compounds; nearly all actives have a fitted effect of over 50% in size
# Summary of the method: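 Homogeneous bioluminescent viability format in HEK293 cells (600 cells/well). Following 5 h at 37 C/5% CO2, 23 nL compound was pintooled; the signal was measured repeatedly during 40 h incubation.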
# [7] = qHTS RealTime-Glo MT Cell Viability Assay in HEK293 cells - 8 hour (AID 1224887); also: top concentration of the series differs between compounds; nearly all actives have a fitted effect of over 50% in size
# Summary of the method: as §1
# [8] = A CellTox Green Cytotoxicity Assay to monitor cytotoxicity in HEK293 cells - 16 hour (AID 1224888); also: nearly all actives have a fitted effect of over 35% in size
# Summary of the method: as §2
# [9] = qHTS RealTime-Glo MT Cell Viability Assay in HepG2 cells - 0 hour (AID 1224889); also: nearly all actives have a fitted effect of over 50% in size
# Summary of the method: as §4
# [10] = A CellTox Green Cytotoxicity Assay to monitor cytotoxicity in HepG2 cells - 8 hour (AID 1224890); also: nearly all actives have a fitted effect of over 45% in size
# Summary of the method: as §3
# [11] = qHTS assay to identify small molecule antagonists of the estrogen receptor alpha (ER-alpha) signaling pathway using the BG1 cell line in the presence of 0.1 nM 17-beta-estradiol - cell viability counter screen (AID 1259241); also: nearly all actives have a fitted effect of over 40% in size
# Summary of the method: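 Cells were plated and left 24 hr, compounds in DMSO were pinned in, 17beta-estradiol was added to 0.1 nM final, and after 22 hr CellTiter-Fluor reagent was added for 30 min before fluorescence was read.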
# [12] = qHTS assay to identify small molecule antagonists of the androgen receptor (AR) signaling pathway using the MDA cell line in the presence of 0.5 nM R1881 - cell viability counter screen (AID 1259242); also: nearly all actives have a fitted effect of over 45% in size
# Summary of the method: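 Viability of MDA-kb2 cells was multiplexed with the luciferase AR readout; after 16 hr with compounds and R1881 at 0.5 nM final, CellTiter-Fluor fluorescence was recorded.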
# [13] = qHTS assay to identify small molecule HDAC inhibitors (AID 1259364);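 also: wild-type HCT-116 cells with endogenous class I/II HDAC activity; top concentration of the series differs between compounds; nearly all actives have a fitted effect of over 45% in size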
# Summary of the method: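 Read-out: luminescence of HDAC-Glo I/II reagent, 30 min RT, reflecting class I/II deacetylase activity in whole HCT-116 cells pre-exposed 2 h to DMSO-dissolved compounds.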
# [14] = qHTS assay to identify small molecule agonists of the sonic hedgehog signaling (Shh) pathway - cell viability counter screen (AID 1259366); also: nearly all actives have a fitted effect of over 50% in size
# Summary of the method: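 Cells are plated at 2,000 per well and left 4hr at 37C, 5% CO2 before compound addition. After 23hr of treatment, CellTiter-Fluor reagent is added for 1hr at 37C and fluorescence is measured.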
# [15] = qHTS assay to identify small molecule antagonists of the sonic hedgehog signaling (Shh) pathway - cell viability counter screen (AID 1259367); also: nearly all actives have a fitted effect of over 55% in size
# Summary of the method: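 NIH/3T3-derived Gli1-Luc reporter cells, 2,000/well, plated 4 hr before compound addition, then stimulated with conditioned medium for 24 hr at 37C. Viability measured in the same wells by CellTiter-Fluor fluorescence, reagent added at 23 hr for 1 hr.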
# [16] = target: Estrogen receptor (Homo sapiens) (UniProt P03372); assay: qHTS assay to identify small molecule antagonists of the estrogen receptor alpha (ER-alpha) signaling pathway using the BG1 cell line in the presence of 0.1 nM 17-beta-estradiol (AID 1259244); also: nearly all actives have a fitted effect of over 50% in size
# Summary of the method: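 Estradiol at 0.1 nM (final) stimulates the endogenous ER-alpha of VM7Luc4E2 cells carrying an ERE-driven luciferase; compounds are co-incubated 22 h at 37C and luciferase output quantified by luminescence.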
# [17] = qHTS assay to identify small molecule HDAC inhibitors - cell viability counter screen (AID 1259365)
# Summary of the method: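 Counter screen in wild-type HCT-116 cells: compounds dissolved in DMSO are pin-transferred onto overnight-plated cells and left 2hr at 37C. ATP-based CellTiter-Glo luminescence then measures viable cells.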
# [18] = qHTS assay to identify small molecule phospholipidosis (PLD) inducers (AID 1259344; active = well fitted curve in the direction sought with a large enough effect; an effect the other way counts as inactive or inconclusive)
# Summary of the method: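 HepG2 cells, 900/well, treated with compound plus LipidTOX Red for 24 h at 37 C; amiodarone positive and DMSO negative controls. Fixed with paraformaldehyde/Hoechst, then high-content imaging scored LipidTOX pit count and integrated intensity per well and per cell.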
# [19] = target: Androgen receptor (Homo sapiens) (UniProt P10275); assay: qHTS assay to identify small molecule antagonists of the androgen receptor (AR) signaling pathway using the MDA cell line in the presence of 0.5 nM R1881 (AID 1259243); also: nearly all actives have a fitted effect of over 50% in size
# Summary of the method: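 Reporter cells cultured without CO2 receive test chemicals, then 0.5 nM R1881 final; after 16 hr at 37C, ONE-Glo is added and light output recorded.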
# [20] = A CellTox Green Cytotoxicity Assay to monitor cytotoxicity in HEK293 cells - 8 hour (AID 1224884); also: nearly all actives have a fitted effect of over 35% in size
# Summary of the method: as §2
# Estrogen receptor (Homo sapiens), sequence (P03372 whole entry, looked up): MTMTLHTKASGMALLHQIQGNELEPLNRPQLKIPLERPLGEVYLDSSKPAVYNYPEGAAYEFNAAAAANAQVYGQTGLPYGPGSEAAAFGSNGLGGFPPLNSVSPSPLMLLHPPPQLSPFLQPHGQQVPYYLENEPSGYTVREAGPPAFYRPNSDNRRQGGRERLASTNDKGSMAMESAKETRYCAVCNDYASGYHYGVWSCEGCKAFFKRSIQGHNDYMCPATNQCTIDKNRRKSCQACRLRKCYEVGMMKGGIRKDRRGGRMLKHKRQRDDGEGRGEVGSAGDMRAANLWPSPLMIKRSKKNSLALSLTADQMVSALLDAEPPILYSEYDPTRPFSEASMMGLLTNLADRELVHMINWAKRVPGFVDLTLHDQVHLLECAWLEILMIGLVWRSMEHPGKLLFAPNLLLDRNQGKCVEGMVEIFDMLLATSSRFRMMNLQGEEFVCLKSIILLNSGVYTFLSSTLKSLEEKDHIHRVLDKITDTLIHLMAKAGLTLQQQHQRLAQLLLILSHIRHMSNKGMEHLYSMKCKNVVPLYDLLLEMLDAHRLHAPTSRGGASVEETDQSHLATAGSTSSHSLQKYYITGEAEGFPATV
# Androgen receptor (Homo sapiens), sequence (P10275 whole entry, looked up): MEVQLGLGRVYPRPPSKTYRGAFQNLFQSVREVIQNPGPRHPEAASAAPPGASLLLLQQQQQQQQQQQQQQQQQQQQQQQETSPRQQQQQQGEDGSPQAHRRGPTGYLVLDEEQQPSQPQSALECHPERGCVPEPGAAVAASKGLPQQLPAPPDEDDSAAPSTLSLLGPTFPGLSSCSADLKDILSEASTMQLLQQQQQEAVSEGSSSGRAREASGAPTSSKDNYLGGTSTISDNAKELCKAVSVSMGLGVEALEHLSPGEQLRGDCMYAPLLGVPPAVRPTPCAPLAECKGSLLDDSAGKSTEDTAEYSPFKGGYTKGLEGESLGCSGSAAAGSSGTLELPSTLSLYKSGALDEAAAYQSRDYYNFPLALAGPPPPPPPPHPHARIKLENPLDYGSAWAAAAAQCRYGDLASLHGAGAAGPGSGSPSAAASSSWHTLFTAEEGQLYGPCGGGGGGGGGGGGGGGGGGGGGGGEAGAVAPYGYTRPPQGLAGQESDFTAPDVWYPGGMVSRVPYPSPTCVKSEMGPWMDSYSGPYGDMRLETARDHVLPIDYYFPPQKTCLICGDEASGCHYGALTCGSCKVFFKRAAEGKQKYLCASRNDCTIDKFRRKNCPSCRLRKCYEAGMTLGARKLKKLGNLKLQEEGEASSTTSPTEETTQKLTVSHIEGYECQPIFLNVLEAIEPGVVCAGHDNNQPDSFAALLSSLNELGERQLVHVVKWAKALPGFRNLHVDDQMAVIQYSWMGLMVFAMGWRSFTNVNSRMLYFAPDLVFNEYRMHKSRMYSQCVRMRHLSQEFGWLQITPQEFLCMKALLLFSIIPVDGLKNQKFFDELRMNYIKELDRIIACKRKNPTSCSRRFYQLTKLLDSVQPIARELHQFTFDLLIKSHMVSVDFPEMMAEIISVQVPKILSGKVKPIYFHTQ
smiles,measurement,setting,value
Clc1cc(Cl)nc(Cl)n1,Potency,[1],inactive
same,Potency,[2],inactive
same,Potency,[3],inactive
same,Potency,[4],inactive
same,Potency,[5],inactive
same,Potency,[6],inactive
same,Potency,[7],inactive
same,Potency,[8],inactive
same,Potency,[9],inactive
same,Potency,[10],inactive
same,Potency,[11],inactive
same,Potency,[12],inactive
same,Potency,[13],inactive
same,Potency,[14],inactive
same,Potency,[15],inactive
CCOC(=O)/C=C/C(=O)OCC,Potency,[1],inactive
same,Potency,[2],inactive
same,Potency,[3],inactive
same,Potency,[4],inactive
same,Potency,[5],inactive
same,Potency,[6],inactive
same,Potency,[7],inactive
same,Potency,[8],inactive
same,Potency,[10],inactive
same,Potency,[12],inactive
same,Potency,[16],inactive
same,Potency,[13],inactive
same,Potency,[17],inactive
same,Potency,[14],inactive
same,Potency,[15],inactive
C=CCc1ccccc1OCC(O)CNC(C)C (stereo not given),Potency,[1],inactive
same,Potency,[2],inactive
same,Potency,[3],inactive
same,Potency,[4],inactive
same,Potency,[5],inactive
same,Potency,[6],inactive
same,Potency,[7],inactive
same,Potency,[9],inactive
same,Potency,[10],inactive
same,Potency,[11],inactive
same,Potency,[12],inactive
same,Potency,[18],inactive
same,Potency,[13],inactive
same,Potency,[17],inactive
same,Potency,[14],inactive
same,Potency,[15],inactive
O=C(Cn1ccnc1[N+](=O)[O-])NCCO,Potency,[1],inactive
same,Potency,[2],inactive
same,Potency,[3],inactive
same,Potency,[4],inactive
same,Potency,[5],inactive
same,Potency,[6],inactive
same,Potency,[7],inactive
same,Potency,[8],inactive
same,Potency,[9],inactive
same,Potency,[10],inactive
same,Potency,[11],inactive
same,Potency,[12],inactive
same,Potency,[19],inactive
same,Potency,[16],inactive
same,Potency,[18],inactive
same,Potency,[17],inactive
same,Potency,[14],inactive
same,Potency,[15],inactive
CC(C)=CCC/C(C)=C/CC/C(C)=C/CCC(=O)OC/C=C(\C)CCC=C(C)C,Potency,[1],inactive
same,Potency,[2],inactive
same,Potency,[3],inactive
same,Potency,[4],inactive
same,Potency,[5],inactive
same,Potency,[6],inactive
same,Potency,[7],inactive
same,Potency,[8],inactive
same,Potency,[9],inactive
same,Potency,[10],inactive
same,Potency,[11],inactive
same,Potency,[12],inactive
same,Potency,[16],inactive
same,PLD induction,[18],-0.0635% [at 1.53 µM]
same,Potency,[13],inactive
same,Potency,[14],inactive
same,Potency,[15],inactive
C=CC(C)(CCC=C(C)C)OC(=O)CC(C)C (stereo not given),Potency,[1],inactive
same,Potency,[2],inactive
same,Potency,[3],inactive
same,Potency,[4],inactive
same,Potency,[5],inactive
same,Potency,[6],inactive
same,Potency,[7],inactive
same,Potency,[8],inactive
same,Potency,[9],inactive
same,Potency,[10],inactive
same,Potency,[12],inactive
same,Potency,[16],inactive
same,Potency,[13],inactive
same,Potency,[17],inactive
same,Potency,[14],inactive
same,Potency,[15],inactive
CCN(CC)CCNC(=O)COc1ccc(OC)cc1,Potency,[1],inactive
same,Potency,[2],inactive
same,Potency,[3],inactive
same,Potency,[4],inactive
same,Potency,[20],inactive
same,Potency,[6],inactive
same,Potency,[7],inactive
same,Potency,[10],inactive
same,Potency,[11],inactive
same,Potency,[12],inactive
same,Potency,[16],inactive
same,Potency,[18],inactive
same,Potency,[13],inactive
same,Potency,[17],inactive
same,Potency,[14],inactive
same,Potency,[15],inactive
CCC(C)COC(=O)CC(C)C (stereo not given),Potency,[1],inactive
same,Potency,[2],inactive
same,Potency,[3],inactive
same,Potency,[4],54.9 µM (active)
same,Potency,[5],inactive
same,Potency,[6],inactive
same,Potency,[7],inactive
same,Potency,[8],inactive
same,Potency,[9],inactive
same,Potency,[10],inactive
same,Potency,[11],inactive
same,Potency,[12],inactive
same,Potency,[16],inactive
same,Potency,[13],inactive
same,Potency,[17],inactive
same,Potency,[14],inactive
same,Potency,[15],inactive
